Bioassay records: PubChem BioAssay, National Center for Advancing Translational Sciences (NCATS)
Compounds with a hit are over-represented: about 21% of the library has one in this group of screens.
CHX counter = Cycloheximide Counterscreen for Small Molecule Inhibitors of Shiga Toxin; cell reporter, cycloheximide protein synthesis inhibition counterscreen; max response, %; 300,000 tested, 12% active; in the data active means max response mostly above about 13%, no sharp cut-off; inactive means mostly below about 14%; further: read at 38.3 µM for the half of the compounds with a filed dose; 0% is about no effect
SARS PLP yeast = qHTS of Yeast-based Assay for SARS-CoV PLP | AID 485353, 2010 | 330,000 tested, 0.19% active | S. cerevisiae expressing SARS-CoV PLpro, growth rescue | Potency, µM (titrated, usually from 32.9 µM), without a hit: at the top dose activity, positive = growth rescue, hits mostly activators; calls by dose curve; further: potency means the concentration at half of the fitted maximal effect; 0% is about no effect; nearly all actives have a fitted effect of over 55% in size
Shiga inhibitor = A qHTS for Small Molecule Inhibitors of Shiga Toxin | 290,000 tested, 9.2% active | Vero cells, Shiga toxin protein synthesis inhibition reporter | inhibition, % at 38.7 µM; in the data active means inhibition mostly above about 28%, no sharp cut-off; inactive means mostly below about 43%; further: 0% is about no effect
NS1 inh = qHTS Assay for Inhibitors of Influenza NS1 Protein Function. Potency, µM (series often up to 46.1 µM), inactives show at the top dose activity, positive = more growth. 270,000 tested, 0.4% active. AID 2326, 2010; calls by dose curve; further: potency means the concentration at half of the fitted maximal effect; actives are rising curves; nearly all actives have a fitted effect of over 50% in size
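Recovery from NS1-induced slow growth read by OD600 in budding yeast switched to galactose assay medium (pH 6.0, -URA) at 1:100 dilution. Compound 23 nl per well; the matching strain lacking NS1 serves as control.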
Pf growth 48h = Primary qHTS for delayed death inhibitors of the malarial parasite plastid, 48 hour incubation; Potency, µM (top dose mostly 28.7 µM), for inactives: top-dose activity change, negative = inhibition, most hits filed as inhibitors; 310,000 tested, 5.9% active; P. falciparum luciferase growth in erythrocytes, 48 h; further: potency means the concentration at half of the fitted maximal effect; on the % scale 0 is the no-effect control and ±100 the full control effect
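Cell-based growth assay: transgenic P. falciparum expressing firefly luciferase, cultured in red cells within RPMI 1640 containing 0.5% w/v Albumax, 24 mM bicarbonate and gentamycin. A drop in luciferase activity indicates inhibition.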
Pf growth 96h = Primary qHTS for delayed death inhibitors of the malarial parasite plastid, 96 hour incubation | 320,000 tested, 6.9% active | AID 504834, 2011 | Potency, µM (doses to about 28.7 µM), without a hit: top-dose activity change, negative = inhibition, actives largely listed as inhibitors | P. falciparum luciferase reporter growth, 96 h; further: potency means the concentration at half of the fitted maximal effect; on the % scale 0 is the no-effect control and ±100 the full control effect
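Parasite growth measured via integrated firefly luciferase reporter in P. falciparum. Infected erythrocytes at 2% hematocrit, 0.05% parasitemia final were treated 96 hours at 37 C under 5% CO2, and luminescence was read.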
* hit, by the source's call; [ ] = dose if it differs, or a comment. Unless noted, the call rests on the fitted dose curve; in most records, active means well fitted inhibition curve with a large enough effect; inconclusive means small, poorly fitted or top-dose-only effect, or another doubt; inactive means no such curve, though single readings can be large or run the other way.

What do the screens show for `Cc1ccc(-c2onc(C)c2C)cc1S(=O)(=O)N1CC(C)Oc2ccccc21` (centres undefined)?
CHX counter: 22.0; SARS PLP yeast: 2.7%; Shiga inhibitor: 6.2; NS1 inh: 16.1%; Pf growth 48h: 14.7µM*; Pf growth 96h: -29.1%

Results for COC(=O)c1ccc(C2SCC(=O)N2Cc2ccccc2)cc1 (centres undefined) ?
CHX counter: -5.4; SARS PLP yeast: -3.9%; Shiga inhibitor: -9.1; NS1 inh: -7.1%; Pf growth 48h: -21.2%; Pf growth 96h: 4.3%

Results for O=C(/C=C/c1ccco1)NCCc1ccccc1 ?
CHX counter: 47.3*; SARS PLP yeast: 0.2%; Shiga inhibitor: 81.2*; Pf growth 48h: 99.5%; Pf growth 96h: inconclusive

How did COc1ccccc1N=Cc1c(C)c(C#N)c2[nH]c3ccccc3n2c1=O do in these assays?
CHX counter: 18.2*; SARS PLP yeast: -0.1%; Shiga inhibitor: 36.4; NS1 inh: 1.1%; Pf growth 48h: 11.6%; Pf growth 96h: 36.0%

What do the screens show for `Cc1cc(C)c2c(N)c(C(=O)Nc3ccccc3Br)sc2n1`?
CHX counter: 24.2*; SARS PLP yeast: -6.5%; Shiga inhibitor: 38.8*; NS1 inh: -8.2%; Pf growth 48h: 71.1%; Pf growth 96h: inconclusive

How did Cc1cc(C)n(Cc2ccc(C(=O)N/N=C/c3ccc(-c4ccc([N+](=O)[O-])cc4)o3)o2)n1 do in these assays?
CHX counter: -0.6; SARS PLP yeast: 10.1%; Shiga inhibitor: -4.8; NS1 inh: 0.4%; Pf growth 48h: -9.5%; Pf growth 96h: 5.22µM*

Results for Cc1ccc(N(CC(=O)NCCc2ccc(Cl)cc2)S(=O)(=O)c2c(C)noc2C)cc1 ?
CHX counter: -1.9; SARS PLP yeast: 3.9%; Shiga inhibitor: -3.9; NS1 inh: -6.0%; Pf growth 48h: -4.8%; Pf growth 96h: 2.33µM*

Results for COCC(=O)Nc1cc(Cl)c(OC)cc1OC ?
CHX counter: -1.3; SARS PLP yeast: -7.8%; Shiga inhibitor: 9.6; NS1 inh: -14.1%; Pf growth 48h: 12.3%; Pf growth 96h: 5.6%

What do the screens show for `CCCS(=O)(=O)c1nc(S(=O)(=O)c2ccc(C)cc2)c(NCc2ccco2)s1`?
CHX counter: 0.5; SARS PLP yeast: 5.2%; Shiga inhibitor: 6.7; NS1 inh: 5.9%; Pf growth 48h: 11.7µM*; Pf growth 96h: inconclusive

What do the screens show for `Cc1cc(C)n(-c2ccc(NC(=O)C3CCCCN3C(=O)c3ccoc3)cc2)n1` (centres undefined)?
CHX counter: 11.7; SARS PLP yeast: -0.3%; Shiga inhibitor: -1.9; NS1 inh: 15.9%; Pf growth 48h: -5.0%; Pf growth 96h: 9.28µM*

What do the screens show for `CCc1ccccc1NS(=O)(=O)c1ccc2[nH]cc(C(=O)NC3CCCC3)c(=O)c2c1`?
CHX counter: -2.8; SARS PLP yeast: -2.1%; Shiga inhibitor: -12.5; NS1 inh: 0.0%; Pf growth 48h: 13.1µM*; Pf growth 96h: -2.1%

Results for CCc1nc(N2CCN(CC(=O)NCC3CCCO3)CC2)c(C#N)c2c1COC(C)(C)C2 (centres undefined) ?
CHX counter: -2.3; SARS PLP yeast: -1.5%; Shiga inhibitor: 29.2; NS1 inh: -19.5%; Pf growth 48h: inconclusive; Pf growth 96h: inconclusive

How did CSc1ccccc1C(=O)C1CCCN(C(=O)c2cncs2)C1 (centres undefined) do in these assays?
CHX counter: 8.9; SARS PLP yeast: -1.9%; Shiga inhibitor: 12.6; NS1 inh: -5.8%; Pf growth 48h: 15.0%; Pf growth 96h: inconclusive

Results for Clc1ccc2c(NCCNC3CCCCC3)ccnc2c1 ?
NS1 inh: 13.5%

Results for CCOc1ccc(CCNC(=O)c2cccc(S(=O)(=O)N3CCCCC3)c2)cc1OCC ?
SARS PLP yeast: -2.0%; Pf growth 48h: 14.7µM*; Pf growth 96h: inconclusive

What do the screens show for `O=C(Cn1cc(C(F)(F)F)cc(Cl)c1=O)Nc1cc(S(=O)(=O)N2CCOCC2)ccc1Cl`?
CHX counter: -2.8; SARS PLP yeast: 8.8%; Shiga inhibitor: -0.7; NS1 inh: 2.3%; Pf growth 48h: -9.3%; Pf growth 96h: -14.4%

How did CNc1ccc(-c2nc3ccccc3s2)cc1 do in these assays?
CHX counter: -17.6; Shiga inhibitor: -8.4

How did CC1CCC(C(=O)NC(C(=O)NCCc2ccc(S(N)(=O)=O)cc2)C(C)C)CC1 (centres undefined) do in these assays?
CHX counter: -2.7; SARS PLP yeast: 0.4%; Shiga inhibitor: 1.5; NS1 inh: 0.1%; Pf growth 48h: -6.6%; Pf growth 96h: inconclusive

How did O=C(N(c1ccccc1)c1ccccc1)N(c1ccccc1)c1ccccc1 do in these assays?
CHX counter: -1.8; SARS PLP yeast: -2.0%; Shiga inhibitor: -5.6; NS1 inh: -4.2%; Pf growth 48h: inconclusive; Pf growth 96h: inconclusive

How did O=C(NCCc1c[nH]c2ccccc12)C(=O)Nc1cc2c3c(c1)CC(=O)N3CCC2 do in these assays?
SARS PLP yeast: -1.0%; Pf growth 48h: 1.04µM*; Pf growth 96h: 2.94µM*

How did Cc1ccn2c(=O)c(NC(=O)c3cccs3)c(C)nc2c1 do in these assays?
SARS PLP yeast: -1.5%; Pf growth 48h: 2.0%; Pf growth 96h: 7.2%

What do the screens show for `O=C(CCN1CCOCC1)N1c2ccccc2Sc2ccc(Cl)cc21`?
CHX counter: -6.8; SARS PLP yeast: -3.8%; Shiga inhibitor: 4.2; NS1 inh: 11.2%; Pf growth 48h: -8.0%; Pf growth 96h: 15.8%

Results for COc1ccc(CNC(=O)CCCn2c(SCC#N)nc3cc4c(cc3c2=O)OCO4)cc1 ?
CHX counter: 13.2; SARS PLP yeast: 0.5%; Shiga inhibitor: -5.2; NS1 inh: 24.2%; Pf growth 48h: -9.5%; Pf growth 96h: inconclusive

What do the screens show for `Cc1ccccc1Nc1nc(-c2cccnc2)nc2ccccc12`?
CHX counter: 1.2; SARS PLP yeast: -4.6%; Shiga inhibitor: 13.0; NS1 inh: -8.5%; Pf growth 48h: inconclusive; Pf growth 96h: inconclusive

What do the screens show for `O=C(CSc1nnc(-c2ccc(Br)o2)n1Cc1ccccc1)c1ccccc1F`?
CHX counter: -1.0; SARS PLP yeast: 1.1%; Shiga inhibitor: -11.9; NS1 inh: 1.2%; Pf growth 48h: 9.28µM*; Pf growth 96h: inconclusive

Results for COc1cccc2sc3ccc(NCc4ccc5c(c4)OCO5)cc3c(=O)c12 ?
CHX counter: 19.3*; SARS PLP yeast: -13.5%; Shiga inhibitor: 24.6; NS1 inh: 3.2%; Pf growth 48h: -24.4%; Pf growth 96h: inconclusive

What do the screens show for `Cc1ccc(S(=O)(=O)N2CCCCC2)cc1NC(=O)COC(=O)C1(C)CC1(Cl)Cl` (centres undefined)?
SARS PLP yeast: -2.6%; Pf growth 48h: inconclusive; Pf growth 96h: inconclusive

How did CC(C)n1nnnc1SCC(=O)NC1CCCC1 do in these assays?
CHX counter: 8.4; SARS PLP yeast: 1.9%; Shiga inhibitor: 13.9; NS1 inh: 2.3%; Pf growth 48h: 50.6%; Pf growth 96h: 5.22µM*
